Measured values taken from PubChem BioAssay (Tox21).
Inconclusive results are not listed. Unmarked numbers belong to inactive results. Calls of active or inactive are those of the source. Calls come from the whole dose curve; as a rule, active = well fitted cell-killing curve with a large enough effect in the repeat runs; inconclusive = weak or mixed curves, or effect the other way; inactive = flat fitted curve, though single readings scatter.

Experiment: cAMP Responsive Elements (CRE) small molecule agonists, cell-based qHTS assay: qHTS cell viability counter screen (AID 2060914); note: nearly all actives have a fitted effect of over 50% in size
Details: CRE-bla HEK293T viability, CellTiter-Glo luminescence, 5 h; series mostly up to 92.4 µM; activity change, negative = cytotoxicity: at the top concentration
Procedure, shortened: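 Cytotoxicity was measured as ATP luminescence (CellTiter-Glo, 30 min at room temperature) in the same wells as the CRE-bla FRET read-out. HEK293T CRE-bla cells had 3 h compound exposure at 37C/5% CO2.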
% is set by controls: 0 for no effect and ±100 for the full control effect; potency is the fitted concentration of half-maximal effect.

| Structure (SMILES) | Potency | activity change, negative = cytotoxicity |
| --- | --- | --- |
| O=C1CC2(CCCC2)CC(=O)N1CCCCN1CCN(c2ncccn2)CC1 | inactive | – |
| Cc1cc(CC(=O)O)c(C)n1-c1ccc(Cl)cc1 | – | 8.75% [at 42.5 µM] |
| Clc1nc(Cl)c(Cl)c(Cl)c1Cl | inactive | – |
| CC(O)CN(CCCN(C)C)CCCN(C)C (stereo not given) | – | 3.15% |
| CC(C)CCO | – | 10.3% |
| O=c1[nH]c(=O)n([C@H]2C[C@H](O)[C@@H](CO)O2)cc1Br | inactive | – |
| Cc1cc(CC(=O)O)n(C)c1C(=O)c1ccc(Cl)cc1 | inactive | – |
| NC(=O)C1(N2CCCCC2)CCN(CCCN2c3ccccc3CCc3ccc(Cl)cc32)CC1 | – | -14% [at 42.5 µM] |
| CC(C)(C)NC(=O)[C@H]1CC[C@H]2[C@@H]3CC[C@H]4NC(=O)C=C[C@]4(C)[C@H]3CC[C@]12C | inactive | – |
| CC1(C)C(=O)C(C)(C)C1=O | – | 1.74% |
| O=C(Cn1ccnc1[N+](=O)[O-])NCCO | – | -0.225% [at 42.5 µM] |
| Cc1ccc(C)c(O)c1 | inactive | – |
| CNCCc1ccccn1 | – | -21.1% [at 42.5 µM] |
| CC(C)(C)c1ccc(OCC2CO2)cc1 (stereo not given) | – | 1.08% |
| CCCc1nn(C)c2c(=O)[nH]c(-c3cc(S(=O)(=O)N4CCN(C)CC4)ccc3OCC)nc12 | – | 6.26% [at 42.5 µM] |
| CC(C)(C)C(=O)c1ccccc1 | – | 0.0789% |
| CC(=O)Nc1ccc(S(=O)(=O)Nc2cc(C)on2)cc1 | – | 10.5% [at 42.5 µM] |
| C=C(C)C(=O)OCCO | – | -1.12% |
| CCCCCC(CC)OC(=O)CCCOc1ccc(Cl)cc1Cl (stereo not given) | – | -4.56% |
| N#CSCC(=O)O | – | 4.19% [at 42.5 µM] |

| Structure (SMILES) | Potency | activity change, negative = cytotoxicity |
| --- | --- | --- |
| BrC/C=C/CBr | – | 3.61% [at 18.9 µM] |
| COc1cc(Cc2cnc(N)nc2N)cc(OC)c1OC | inactive | – |
| CC(=O)N[C@@H](CO)C(=O)N[C@@H](CC(=O)O)C(=O)N[C@@H](CCCCN)C(=O)N1CCC[C@H]1C(=O)O | – | -2.19% [at 42.5 µM] |
| CC(O)CC(C)(C)O (stereo not given) | inactive | – |
| CC(C)c1ccc2c(c1)CC[C@H]1[C@](C)(CN)CCC[C@]21C | – | -12.6% |
| CCC(=O)OC(=O)CC | – | -3.47% |
| Cc1cc(N)no1 | – | 0.444% |
| O=S(=O)(Cl)c1c(Cl)cccc1Cl | – | -3.43% |
| CC1=C(C/C=C(\C)CCC[C@H](C)CCC[C@H](C)CCCC(C)C)C(=O)c2ccccc2C1=O | – | 0.29% [at 42.5 µM] |
| CCCCCCCCOC(=O)c1cc(O)c(O)c(O)c1 | – | -23.5% |
| CCCCCCCCC(CCCCCC)C(=O)O (stereo not given) | – | -1.89% |
| CN1CCN(C2=Nc3ccccc3Sc3ccc(Cl)cc32)CC1 | – | -3.77% [at 42.5 µM] |
| CSCC[C@H](NC(=O)[C@H](Cc1c[nH]c2ccccc12)NC(=O)CCNC(=O)OC(C)(C)C)C(=O)N[C@@H](CC(=O)O)C(=O)N[C@@H](Cc1ccccc1)C(N)=O | – | -1.18% [at 42.5 µM] |
| COC(=O)c1cccc(C(=O)OC)c1 | inactive | – |
| CCCCCCCCCCCCCCCCN | – | -1.17% [at 42.5 µM] |
| CC(C)c1ccc(S(=O)(=O)O)cc1 | inactive | – |
| N[C@@H](CCC(=O)O)C(=O)O | – | 9.39% |
| CC(C)=O | 25 µM (active) | – |
| COCC(=O)O[C@]1(CCN(C)CCCc2nc3ccccc3[nH]2)CCc2cc(F)ccc2[C@@H]1C(C)C | – | -2.48% [at 42.5 µM] |
| c1cc(CN2CCCCC2)cc(OCCCNc2nc3ccccc3s2)c1 | – | -0.961% [at 42.5 µM] |
